Measurements published in the supplement of paper PMC5407854, “Inhibitor of ppGalNAc-T3-mediated O-glycosylation blocks cancer cell invasiveness and lowers FGF23 levels” (eLife, 2017).
Over roughly 1,700 compounds, “T2 sensor activation Q score (MG/GFP ratio z-score vs DMSO controls)” has its median near 0.3; the highest 2% begin near 1.9. The list comes from a sample in which the highest values are over-represented; it also holds similar structures and randomly drawn compounds.

Tested on: ppGalNAc-T2 sensor
Experiment: T2 sensor activation Q score (MG/GFP ratio z-score vs DMSO controls) (SD units); higher = more sensor activation (inhibition of ppGalNAc-T2 glycosylation)
Settings: HEK293 sensor cells; 10 µM; 6 h
Method: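 Cells were treated with compound at 10 uM for 6 h, then MG/GFP ratio was read by flow cytometry (10,000 cells per well, duplicate wells). Q = (R - R_neg)/SD_neg relative to DMSO vehicle controls; the signal rises when the glycosyltransferase is inhibited.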

Q: With `NC(=S)N/N=C\c1cc(-c2cccc(N)c2)ccn1` as the compound, how does the “T2 sensor activation Q score” value read?
A: 0

Q: How did the “T2 sensor activation Q score” value turn out when `O=C(c1ccccc1)c1ccccc1C(=O)c1ccccc1` was run?
A: 0.65

Q: Which “T2 sensor activation Q score” value does the source give for `Cc1cn(C2CC(O)C(CO)O2)c(=O)n(Cc2ccccc2)c1=O` (configuration not stated) here?
A: 0.85

Q: For `CN(C)c1ccc(C(c2ccc(N(C)C)cc2)c2ccc([N+](=O)[O-])cc2)cc1`, which “T2 sensor activation Q score” value is on record?
A: 0.55

Q: `O=CN/C=C\c1cc(O)ccc1O` was tested. Which “T2 sensor activation Q score” value did it give?
A: -0.3

Q: How did the “T2 sensor activation Q score” value turn out when `Cc1c(Cl)cccc1NC(=O)CC1Sc2ccccc2NC1=O` (configuration not stated) was run?
A: 2

Q: How did the “T2 sensor activation Q score” value turn out when `COC(=O)c1ccc(Cn2cnc3c(Cl)ncnc32)cc1` was run?
A: 1.6

Q: For `CC(=O)[C@H]1CC[C@H]2[C@@H]3CCC4=CC(=O)C=C[C@]4(C)[C@H]3C(=O)C[C@]12C`, which “T2 sensor activation Q score” value is on record?
A: 1.65

Q: For `O=c1cccc2cc(O)c(O)c(O)c2c1O`, which “T2 sensor activation Q score” value is on record?
A: 2.35

Q: For `CCOP(=O)(OCC)/C(C#N)=C/c1c[nH]c2ccccc12`, which “T2 sensor activation Q score” value is on record?
A: -0.2

Q: How did the “T2 sensor activation Q score” value turn out when `C1C2CC3C1C3/C2=N\N=C1/C2CC3C(C2)C13` was run?
A: 0.3

Q: How did the “T2 sensor activation Q score” value turn out when `Cn1c(=O)c2c(nc(N3CCCCC3)n2C)n(C)c1=O` was run?
A: -0.7

Q: Which “T2 sensor activation Q score” value does the source give for `CC(=O)Nc1ccc(OC(=O)Oc2ccc(NC(C)=O)cc2)cc1` here?
A: 1.2

Q: `Cc1ccc(C#CC(C)(O)C(C)(C)C)cn1` (configuration not stated) was tested. Which “T2 sensor activation Q score” value did it give?
A: -0.05

Q: How did the “T2 sensor activation Q score” value turn out when `O=C(c1ccccc1)c1ccc(Sc2ccc([N+](=O)[O-])cc2)cc1` was run?
A: 7.7

Q: How did the “T2 sensor activation Q score” value turn out when `C[C@]12CC[C@H](O)CC1=CC[C@@H]1[C@@H]2CC[C@]2(C)c3[nH]ncc3C[C@@H]12` was run?
A: 0.2

Q: Which “T2 sensor activation Q score” value does the source give for `O=C(Nc1ccc(Br)cc1)Nc1ccccc1Cl` here?
A: -0.9

Q: How did the “T2 sensor activation Q score” value turn out when `c1ccc(-c2nc3ccccc3s2)nc1` was run?
A: 0.6

Q: `CCOc1ccc(/C=C2\CCc3ccccc3C2=O)cc1` was tested. Which “T2 sensor activation Q score” value did it give?
A: 0.5

Q: With `c1ccc(-c2nc(-c3ccccn3)nc(-c3ccccn3)n2)nc1` as the compound, how does the “T2 sensor activation Q score” value read?
A: -0.55

Q: `O=c1[nH]cc(Cl)cc1Cl` was tested. Which “T2 sensor activation Q score” value did it give?
A: 0.5

Q: With `COc1ccc(-c2cc(-c3ccccc3)c(-c3ccccc3)nn2)cc1` as the compound, how does the “T2 sensor activation Q score” value read?
A: -0.95

Q: `Cc1ccc(Cl)cc1NC(=O)c1cc2ccccc2cc1O` was tested. Which “T2 sensor activation Q score” value did it give?
A: -0.35

Q: With `Nc1nc(N)c2c(ccc3nccc32)[nH]1` as the compound, how does the “T2 sensor activation Q score” value read?
A: 1.3

Q: How did the “T2 sensor activation Q score” value turn out when `NC(=O)c1nnsc1-c1ccc(-c2snnc2C(N)=O)cc1` was run?
A: 1.7

Q: With `COc1ccc2c(c1)CCCN2C(N)=Nc1ccc(Cl)cc1` as the compound, how does the “T2 sensor activation Q score” value read?
A: 1.25

Q: Which “T2 sensor activation Q score” value does the source give for `O=S1(=O)CCC(N(N=Cc2ccco2)c2ccccc2)C1` (configuration not stated) here?
A: -0.2

Q: `c1ccc(-c2nnc3oc(-c4cccs4)nn23)cc1` was tested. Which “T2 sensor activation Q score” value did it give?
A: -1.05

Q: With `CSC1=NC=C(C#N)C2=NC(c3ccc(Cl)cc3)NN12` (configuration not stated) as the compound, how does the “T2 sensor activation Q score” value read?
A: 2.45

Q: `COc1ccccc1NC(=O)Oc1cccc(OC(=O)c2ccccc2)c1` was tested. Which “T2 sensor activation Q score” value did it give?
A: 0.2

Q: `O=[N+]([O-])c1c(N2CCN(CCO)CC2)nc2ccccn12` was tested. Which “T2 sensor activation Q score” value did it give?
A: 0.7

Q: With `C(=C\CSc1ccccn1)/CSc1ccccn1` as the compound, how does the “T2 sensor activation Q score” value read?
A: -0.6

Q: How did the “T2 sensor activation Q score” value turn out when `Cc1c(Cl)cccc1Nc1ncccc1C(=O)OCC(O)CO` (configuration not stated) was run?
A: -0.65

Q: With `O=C(Nc1nc2ccccc2s1)Nc1ccc([N+](=O)[O-])cc1Cl` as the compound, how does the “T2 sensor activation Q score” value read?
A: 0.35

Q: For `COc1ccccc1/C=C(\C#N)C(=O)O`, which “T2 sensor activation Q score” value is on record?
A: 1.4

Q: With `Cc1cc(N)c2cc(NC(=O)C=Cc3ccccc3Cl)ccc2n1` as the compound, how does the “T2 sensor activation Q score” value read?
A: 1.5

Q: With `Nc1ccc(-c2nc3nc(N)nc(N)c3nc2-c2ccc(N)cc2)cc1` as the compound, how does the “T2 sensor activation Q score” value read?
A: 4.95

Q: Which “T2 sensor activation Q score” value does the source give for `CN(C)c1ccc2c(c1)Sc1cc(N(C)C)ccc1N2C(=O)c1ccccc1` here?
A: 2.55

Q: `O=C(c1ccccc1)C1N=NCC1c1ccc(Cl)cc1` (configuration not stated) was tested. Which “T2 sensor activation Q score” value did it give?
A: 0.05

Q: How did the “T2 sensor activation Q score” value turn out when `CCOC(=O)c1csc(-c2ccc(COC(=O)c3ccccc3)o2)n1` was run?
A: -1

Q: How did the “T2 sensor activation Q score” value turn out when `Cc1cc2cc3c(=O)[nH]c(=O)[nH]c3nc2cc1C` was run?
A: -0.35

Q: Which “T2 sensor activation Q score” value does the source give for `S=c1[nH]c2ccccc2c2ccccc12` here?
A: 1.95

Q: Which “T2 sensor activation Q score” value does the source give for `CCCCN1C(=O)CC2CCOC21C` (configuration not stated) here?
A: -0.45

Q: With `COc1ccc2c(c1)CCN1C2CCN2C(=O)CCC21` (configuration not stated) as the compound, how does the “T2 sensor activation Q score” value read?
A: 0.9

Q: Which “T2 sensor activation Q score” value does the source give for `C/C=C1\NC(=O)[C@H]2CSSCC/C=C/[C@H](CC(=O)N[C@H](C(C)C)C(=O)N2)OC(=O)[C@H](C(C)C)NC1=O` here?
A: 3

Q: How did the “T2 sensor activation Q score” value turn out when `O=C1CC(c2ccc(O)cc2)Oc2cc(O)cc(O)c21` (configuration not stated) was run?
A: 0.75

Q: Which “T2 sensor activation Q score” value does the source give for `CCn1c(=O)n(C)c2c(=O)n(C)c(=O)n(C)c21` here?
A: -1.1

Q: `Cc1csc(NC(=O)c2ccc(C(=O)Nc3nc(C)cs3)cc2)n1` was tested. Which “T2 sensor activation Q score” value did it give?
A: 0.5

Q: How did the “T2 sensor activation Q score” value turn out when `Oc1ccc2ccccc2c1N=Nc1ccc(F)cc1` was run?
A: 0.05

Q: With `O=C1C2C3C=CC(CC3)C2S(=O)(=O)C2C3C=CC(CC3)C12` (configuration not stated) as the compound, how does the “T2 sensor activation Q score” value read?
A: 1.8

Q: For `CCOC(=O)Nc1ccc2nc(Sc3ccc(Cl)cc3)sc2c1`, which “T2 sensor activation Q score” value is on record?
A: 0.35

Q: Which “T2 sensor activation Q score” value does the source give for `Cc1c2oc3c(C)ccc(C(=O)N[C@@H]4C(=O)N[C@H](C(C)C)C(=O)N5CCC[C@H]5C(=O)N(C)CC(=O)N(C)[C@@H](C(C)C)C(=O)O[C@@H]4C)c3nc-2c(C(=O)N[C@@H]2C(=O)N[C@H](C(C)C)C(=O)N3CCC[C@H]3C(=O)N(C)CC(=O)N(C)[C@@H](C(C)C)C(=O)O[C@@H]2C)c(N)c1=O` here?
A: -1.15

Q: `CC(C)C[C@H](NC(=O)[C@H](CCc1ccccc1)NC(=O)CN1CCOCC1)C(=O)N[C@@H](Cc1ccccc1)C(=O)N[C@@H](CC(C)C)C(=O)[C@@]1(C)CO1` was tested. Which “T2 sensor activation Q score” value did it give?
A: -1.65

Q: For `Nc1n[nH]c(CO)n1`, which “T2 sensor activation Q score” value is on record?
A: 1.95

Q: How did the “T2 sensor activation Q score” value turn out when `Cn1ncc2c(Sc3ccc(Cl)cc3)ncnc21` was run?
A: 1.3

Q: For `C(COC1CC2CC1C1C2CC2OC21)OC1CC2CC1C1C2CC2OC21` (configuration not stated), which “T2 sensor activation Q score” value is on record?
A: 0.15

Q: `CCN(CC)CCN1c2ccccc2Sc2ccc3ccccc3c21` was tested. Which “T2 sensor activation Q score” value did it give?
A: -0.8

Q: `Nc1ccc(N=Nc2ccccc2)c2ccccc12` was tested. Which “T2 sensor activation Q score” value did it give?
A: -0.25

Q: How did the “T2 sensor activation Q score” value turn out when `CC1(C)c2ccccc2-c2nc3ccccc3cc2C1O` (configuration not stated) was run?
A: -0.95

Q: Which “T2 sensor activation Q score” value does the source give for `COC(=O)c1c(-c2ccccc2)[nH]c(-c2nccc3ccccc23)c1C(=O)OC` here?
A: -0.35

Q: How did the “T2 sensor activation Q score” value turn out when `CC(=NNC(N)=O)c1ccc(Cl)c(-n2cccc2)c1` was run?
A: 0.6

Q: Which “T2 sensor activation Q score” value does the source give for `CN(C)C=Nc1ccc(Cl)c(Cl)c1` here?
A: -1.85

Q: For `COC(=O)c1cc2c(n1S(=O)(=O)c1ccc(C)cc1)C(=O)C(=O)c1[nH]cc(C(=O)OCc3ccccc3)c1-2`, which “T2 sensor activation Q score” value is on record?
A: 2

Q: With `Cc1nccnc1Sc1ccccc1` as the compound, how does the “T2 sensor activation Q score” value read?
A: -0.2

Q: With `CCC1(CC)C(=O)NC(=S)N=C1N` as the compound, how does the “T2 sensor activation Q score” value read?
A: 1.7

Q: `Nc1ccccc1C(=O)Nc1ccc(Cl)cc1Cl` was tested. Which “T2 sensor activation Q score” value did it give?
A: 0.45

Q: How did the “T2 sensor activation Q score” value turn out when `CCCc1nc2c([nH]1)c(=O)n(C)c(=O)n2C` was run?
A: 1.8

Q: `CC(C)CCCCCCCCCCCCC(=O)NCC(=O)NC1C(C)OC(Nc2ncnc3nc[nH]c23)C(O)C1O` (configuration not stated) was tested. Which “T2 sensor activation Q score” value did it give?
A: 8.6

Q: Which “T2 sensor activation Q score” value does the source give for `C#CC(C)OCC1CNC(=S)O1` (configuration not stated) here?
A: -1.4

Q: How did the “T2 sensor activation Q score” value turn out when `COc1cnc(SC)nc1Nc1ccc(C#N)cc1` was run?
A: 1.65

Q: Which “T2 sensor activation Q score” value does the source give for `NNC(=O)Cc1cc(=O)[nH][nH]1` here?
A: -0.7

Q: For `O=C(Nc1ccc(C2=NCCCN2)cc1)Nc1ccc(C2=NCCCN2)cc1`, which “T2 sensor activation Q score” value is on record?
A: -0.6
